PKA-R1A activ: activators of PKA-R1A complex. P00514+P68181. PKA-R1A dissociation, Cy5-IP20 fluorescence polarization; scaled: DMSO 0%, 113 µM cGMP 100%. activation, % at 11.4 µM. 340,000 tested, 0.083% active;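 active means percent activation above the mean of all tested compounds plus 3 SD, cut at about 19% in these data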;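 further: higher means more PKAc released from R1A so a rise in polarization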
PKA-R2B activ: activates the human PKA-R2B holoenzyme complex | P22694+P31323 | PKA-R2B holoenzyme dissociation, Cy5-IP20 fluorescence polarization; R2B truncated from residue 108, S112A mutant; 0% DMSO only, 100% 113 µM cGMP | activation, % at 11.4 µM | 340,000 tested, 0.079% active | AID 504700;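 active means activation above a cutoff set at the mean over all compounds plus 3 SD, cut at about 18% in these data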;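 further: higher means more holoenzyme dissociation and a rise in polarization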
PG9 Ab binder: small molecules binding HIV-1 gp120 antibody PG9; TR-FRET gp120-PG9 antibody binding; inhibition, % at 6.7 µM; 360,000 tested, 0.43% active; AID 624416; in the data active means inhibition above about 8.5%
Rev-erbA mod: modulates human Rev-erb alpha binding to DNA | P20393 | Rev-erbα–FITC-DNA binding, fluorescence polarization, 90 min | activity, % at 10 µM | 370,000 tested, 0.79% active;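 active means activity above about 14%, limit read from the data; passing the limit was not always enough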;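 further: 0% = DMSO wells with 35 nM protein and 100% = DMSO wells with 750 nM protein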
Target sequence (P20393 whole entry, looked up): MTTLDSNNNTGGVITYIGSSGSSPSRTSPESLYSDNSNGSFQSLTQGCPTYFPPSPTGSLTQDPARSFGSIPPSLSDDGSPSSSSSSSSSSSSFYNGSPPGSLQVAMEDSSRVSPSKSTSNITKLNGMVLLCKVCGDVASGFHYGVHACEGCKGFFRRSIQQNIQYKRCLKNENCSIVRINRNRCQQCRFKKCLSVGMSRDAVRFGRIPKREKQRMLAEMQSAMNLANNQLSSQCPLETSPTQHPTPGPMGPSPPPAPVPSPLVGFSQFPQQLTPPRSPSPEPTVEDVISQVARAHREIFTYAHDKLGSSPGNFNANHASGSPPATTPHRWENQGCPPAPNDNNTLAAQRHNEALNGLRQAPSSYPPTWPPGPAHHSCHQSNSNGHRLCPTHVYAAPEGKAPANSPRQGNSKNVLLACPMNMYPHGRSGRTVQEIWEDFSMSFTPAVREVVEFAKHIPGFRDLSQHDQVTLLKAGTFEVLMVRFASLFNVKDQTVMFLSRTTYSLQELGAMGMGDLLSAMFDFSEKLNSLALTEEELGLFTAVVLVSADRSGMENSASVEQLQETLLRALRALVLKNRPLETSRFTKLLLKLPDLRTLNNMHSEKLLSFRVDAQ
Rev-erbA confirm: confirmation of modulators of human Rev-erb alpha DNA binding; Rev-erb alpha FITC-DNA binding, fluorescence polarization, 90 min; 3,000 tested, 61% active; AID 1259319; shares compounds with Rev-erbA mod; activation, % at 25 µM;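 active means activation at or above a set limit, or at least 3 SD above the negative control mean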;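 further: 0% = 35 nM protein with DMSO and 100% = 750 nM protein high control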
RORg counter: RORgamma DNA-binding activity, dose-response counter-screen; AID 1259320; IC50, µM; 910 tested, 8% active; purified RORgamma protein-FITC-DNA binding, fluorescence polarization; shares compounds with Rev-erbA mod;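 active means Compounds whose fitted half-maximal concentration for disrupting protein-DNA binding is below 10 micromolar; the record names Rev-erb in its text, so the target is in doubt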
* marks the source's active call; other numbers are inactive results; i = inactive; x = no result shown. The list is not random: actives were taken first. Their share in the collection is about 1.2%.

SMILES	PKA-R1A activ	PKA-R2B activ	PG9 Ab binder	Rev-erbA mod	Rev-erbA confirm	others
CC(C)C[C@@H](CO)N1Cc2nnn(Cc3ccccc3)c2-c2ccccc2S1(=O)=O	x	x	x	2	x
Clc1ccc(-c2ccnc(Oc3cc(Cl)ccc3Cl)n2)cc1	1	11	1	35*	39*	RORg counter=>40
COc1ccc2nc(NC(=O)C(NS(=O)(=O)c3cccc4nsnc34)C(C)C)sc2c1 (stereo not given)	-4	5	0	31*	18*
Cc1oc2c(C)c(O)ccc2c(=O)c1-c1ccc2ccccc2n1	4	3	3	23*	20*
Cc1ccc(C2CC(c3cccs3)=NN2C(=O)CSc2nc(=O)n3cc(C)ccc3n2)cc1 (stereo not given)	2	-8	0	27*	18*
O=C(c1ccc(Cl)cc1)c1cnc(Nc2ccccc2Cl)s1	-9	3	6	35*	12
Cc1nn(-c2ccccc2)c(Cl)c1/C=N/Nc1nncc(=O)[nH]1	-7	-8	-4	25*	18
CC(=NN1CCN(Cc2ccccc2Cl)CC1)c1ccc(O)cc1	x	x	x	-2	x
CCOC(=O)O[C@H](C)OC(=O)C1N2C(=O)[C@H](NC(=O)C(N)c3ccccc3)C2SC1(C)C (stereo not given in full)	x	x	x	-2	x
COC(=O)[C@@]12CCCCC3=C1N(CCC3)C(=O)[C@H]2CC(=O)NCCCN1CCCC1=O	x	x	x	5	x
CN1CCS/C1=C/C=C1/SC(=S)N(Cc2ccccc2)C1=O	-3	0	-3	188*	169*	RORg counter=>40
O=C(CSc1nnnn1-c1ccc2c(c1)OCCO2)c1cccc2c1OCCO2	12	11	-2	107*	81*	RORg counter=>40
Cc1ccc(C(=O)NNCC(=O)Nc2ccc(Cl)cc2F)cc1	2	-2	0	18*	1
Cc1ccc(-n2c(Cc3cccs3)nnc2SCc2ccc([N+](=O)[O-])cc2)cc1	x	x	x	-1	x
CCOC(=O)c1sc(NC(=O)c2ccc(S(=O)(=O)N3CCCCCC3)cc2)nc1-c1ccccc1	-1	-11	-2	29*	5
O=C1O[C@H](C(O)CO)C(O)=C1O (stereo not given in full)	x	x	x	-7	x
CN[C@H]1C[C@H]2c3[nH]c4c(-c5cccc(C)c5)cccc4c3CCN2C(=O)[C@H]1[C@H](C)O	x	x	x	3	x
C=C1CSc2nc(=O)c3c4c(sc3n21)CCCC4	-12	-4	0	-1	x
Nc1ccc2nc3c(=O)n(C4CCCCC4)c(=O)[nH]c3nc2c1	-2	4	-5	77*	83*	RORg counter=>40
Cc1ccc2[nH]cc(S(=O)(=O)c3ccc(C)c(C)c3)c(=O)c2c1	-1	3	-2	56*	33*	RORg counter=>40
Nn1c(SCC(=O)Nc2ccccc2-c2ccccc2)nnc1-c1cc(-c2ccc(F)cc2)n[nH]1	x	x	x	-4	x
COCCNC(=S)N(Cc1cc2cc(C)ccc2n2nnnc12)C1CCCC1	7	3	-1	54*	22*
CCCc1cn(-c2ccc3c(c2)[C@]2(CC(=O)N(C)C2c2ccccc2)C(=O)N3CC(C)C)nn1 (stereo not given in full)	x	x	x	4	x
O=C(O)c1cc2c(=O)c3ccccc3oc2nc1C(F)(F)F	-3	10	-2	3	x
Cc1cccc(NC(=O)c2cccc3c2-c2ccccc2C3=O)c1C	x	x	x	0	x
SMILES	PKA-R1A activ	PKA-R2B activ	PG9 Ab binder	Rev-erbA mod	Rev-erbA confirm	others
O=C(CSc1nc2ccccc2c(=O)n1-c1ccc(F)c(Cl)c1)Nc1cccc(S(=O)(=O)N2CCOCC2)c1	-3	2	-1	38*	19*
COC(=O)[C@]12C[C@H](CC(=O)NCC34CC5CC(CC(C5)C3)C4)C(=O)N(CCc3ccc(OC)c(OC)c3)C1=C[C@H](C1CCCC1)O[C@@H]2C	x	x	x	1	x
CS(=O)(=O)c1ccc(C(O)[C@H](CF)NC(=O)C(Cl)Cl)cc1 (stereo not given in full)	x	x	x	6	x
COc1cccc(C(=O)N=c2sc3c(C)ccc(OC)c3n2C)c1	-4	6	-1	24*	5
Cc1cnn(-c2ccc3nnc(-c4ccc(Cl)cc4)n3n2)c1	-1	-9	-2	22*	27*
Cc1cccc2cc(C#N)c(SCC#N)nc12	0	8	2	63*	53*	RORg counter=>40
O=C1CC(c2ccccc2)Cc2nc(N3CCc4ccccc43)ncc21 (stereo not given)	-14	-8	-2	30*	23*
Cc1cc(N2CCCN(C)CC2)n2nc(C)nc2n1	x	x	x	-3	x
Nc1c(C(=O)Nc2ccccc2)sc2nc3c(c(-c4ccco4)c12)CCCC3	-2	-10	0	0	x
Cc1n[nH]c(C)c1S(=O)(=O)NC(C)Cc1ccccn1 (stereo not given)	x	x	x	0	x
COc1ccc2[nH]cc(/C=C/c3cc[n+](C)cc3)c2c1	11	0	-23	69*	58*	RORg counter=>40
Cc1cc2nc3c(=O)n(CCc4ccccc4)c(=O)[nH]c3nc2cc1N	-14	-6	-6	38*	34*	RORg counter=2.1*
CNC(=O)CN(CCN(CCN(CC(=O)O)CC(=O)NC)CC(=O)O)CC(=O)O	x	x	x	-1	x
COc1cc2ccccc2cc1C(=O)Nc1ccc(Cl)cn1	4	-5	0	31*	17
CC(=O)Nc1ccc2c(COC(=O)CC3Sc4ccccc4NC3=O)cc(=O)oc2c1 (stereo not given)	7	3	-3	53*	26*
COc1cc(NC(=O)CCc2nnc3ccc(N4CCN(c5cccc(OC)c5)CC4)nn23)cc(OC)c1	-5	2	0	29*	12
CCn1c(=O)cc(SCC(=O)Nc2ccc(Cl)cc2)c2ccccc21	-4	-2	0	138*	90*	RORg counter=>40
CCCSc1nc(N)c(C#N)c(-c2ccc(C)cc2)c1C#N	-4	-13	7	66*	32*
COc1ccc(CC(=O)NC2CCCCN(Cc3ccc(Cl)cc3)C2=O)cc1OC (stereo not given)	x	x	x	4	x
COC(=O)Cn1c(=NC(=O)CCS(=O)(=O)c2ccccc2)sc2c(OC)ccc(OC)c21	-1	6	-1	82*	39*	RORg counter=>40
O=C(Nc1ccc2nn(-c3ccccc3)nc2c1)c1ccc2c(c1)OCO2	8	-5	-19	23*	28*
COc1ccc(C(=O)/C(C#N)=N/Nc2ccc([N+](=O)[O-])cc2)cc1	6	6	1	44*	36*	RORg counter=>40
COc1ccc(-c2ccc(C#N)c(SCC(=O)OCc3ccccc3)n2)cc1OC	9	-7	2	5	x
O=C1CC(c2cccc(Cl)c2)Cc2nc(N3CCN(c4ccccc4)CC3)ncc21 (stereo not given)	0	-9	1	37*	19*

High-throughput results (PubChem)
